Counter-ions that a name gives are not always drawn.

The assay concerns Danio rerio larvae (5 dpf). The assay can be described thus: optomotor response to red moving lines, difference vs DMSO (percentage points (treated minus DMSO)); higher = more of the behaviour than the DMSO vehicle control. As to conditions: 10 µM; exposure time: 3 h pre-incubation + 3 h imaging. As to the method:
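5-dpf wild-type zebrafish larvae were imaged in 96-well plates. They were treated with 190 Tocris FDA-approved drugs at 10 µM (1 µl/ml DMSO) for 3 h before and 3 h during imaging at 28.5 °C, 48 larvae per drug. Automated image analysis gave % time moving and optomotor responses. Values are drug group mean minus DMSO vehicle mean (n=844), in percentage points, for 10 behaviours.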
Regarding `COc1cc2c(cc1OC)C1CC(=O)C(CC(C)C)CN1CC2` (stereo unspecified) [Tetrabenazine], the “optomotor response to red moving lines” value was -1.77. Under `COc1ccc(C(CN(C)C)C2(O)CCCCC2)cc1` (stereo unspecified) [Venlafaxine hydrochloride] stands 18.8. Regarding `O=c1[nH]c2ccccc2n1C1CCN(CCCC(c2ccc(F)cc2)c2ccc(F)cc2)CC1` [Pimozide], the “optomotor response to red moving lines” value is -0.227. To `C=CCN1C[C@H](C(=O)N(CCCN(C)C)C(=O)NCC)C[C@@H]2c3cccc4[nH]cc(c34)C[C@H]21` [Cabergoline] belongs -3.05. As for `N[C@@H]1C[C@H]1c1ccccc1` [Tranylcypromine hydrochloride], the “optomotor response to red moving lines” value was found to be 12.9. To `CC(C)C[C@H]1C(=O)N2CCC[C@H]2[C@]2(O)O[C@](NC(=O)[C@@H]3C=C4c5cccc6[nH]c(Br)c(c56)C[C@H]4N(C)C3)(C(C)C)C(=O)N12` [Bromocriptine mesylate] belongs -29; to `CC[C@@H](C(N)=O)N1CCCC1=O` [Levetiracetam], 0.251; to `CN1C[C@H](C(=O)N[C@]2(C)O[C@@]3(O)[C@@H]4CCCN4C(=O)[C@H](Cc4ccccc4)N3C2=O)C[C@@H]2c3cccc4[nH]cc(c34)C[C@H]21` [Dihydroergotamine mesylate], 11.5.

Regarding `C=C1C[C@@H]2[C@H](CC[C@]3(C)C(=O)CC[C@@H]23)[C@@]2(C)C=CC(=O)C=C12` [Exemestane], the “optomotor response to red moving lines” value was 6.78. With `CCN(C)C(=O)Oc1cccc([C@H](C)N(C)C)c1` [Rivastigmine tartrate], the “optomotor response to red moving lines” value was -8.95. Under `CC(O)(CS(=O)(=O)c1ccc(F)cc1)C(=O)Nc1ccc(C#N)c(C(F)(F)F)c1` (stereo unspecified) [Bicalutamide] stands -10.4.

For the origin of these results see the supplement of paper PMC9023506.
